Source: PubChem BioAssay (National Center for Advancing Translational Sciences (NCATS))
Rows were chosen to be rich in hits. Some 18% of all compounds tested hit in one or more screens of this group.
IL1B secr inh = blocks inflammasome-driven IL-1 beta release; THP-1 LPS/ATP IL-1B secretion, AlphaLISA, 16 h; hits give low values; activity change, % at 57.5 µM; hit rate 4.7% among 360,000; in the data active = activity change below about -50%; inconclusive = mostly about -30% to -49%
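Secreted IL-1B measured by AlphaLISA bead assay after 16 h compound exposure of THP-1 cells; compounds (final up to 57.5 uM) added 1 h before LPS (250 ng/mL) and ATP (1.25 mM) stimulation; lower signal means less secretion.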
TDP1 block = blocks human tyrosyl-DNA phosphodiesterase 1; recombinant TDP1, AlphaScreen DNA substrate cleavage; Potency, µM (top dose mostly 130 µM), most hits filed as inhibitors; hit rate 0.28% among 350,000; note: nearly all actives have a fitted effect of over 40% in size
Target sequence (Q9NUW8 whole entry, looked up): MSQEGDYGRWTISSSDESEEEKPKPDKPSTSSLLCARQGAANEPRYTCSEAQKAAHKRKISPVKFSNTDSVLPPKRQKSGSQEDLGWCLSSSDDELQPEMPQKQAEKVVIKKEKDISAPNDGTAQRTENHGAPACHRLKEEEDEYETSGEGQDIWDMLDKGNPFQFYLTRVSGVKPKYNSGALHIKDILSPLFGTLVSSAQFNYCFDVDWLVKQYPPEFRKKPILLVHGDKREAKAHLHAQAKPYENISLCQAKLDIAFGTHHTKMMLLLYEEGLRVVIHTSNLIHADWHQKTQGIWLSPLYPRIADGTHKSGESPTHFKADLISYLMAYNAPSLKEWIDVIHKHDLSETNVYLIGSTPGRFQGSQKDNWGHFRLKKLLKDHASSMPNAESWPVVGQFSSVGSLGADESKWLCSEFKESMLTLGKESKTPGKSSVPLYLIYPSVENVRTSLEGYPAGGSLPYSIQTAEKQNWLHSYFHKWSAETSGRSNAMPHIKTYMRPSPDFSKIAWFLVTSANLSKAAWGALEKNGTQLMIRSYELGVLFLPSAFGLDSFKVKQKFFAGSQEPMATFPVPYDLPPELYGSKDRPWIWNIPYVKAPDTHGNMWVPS
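Signal: AlphaScreen proximity between streptavidin donor and anti-FITC acceptor beads on intact substrate. Reaction: Tdp1 1 nM, substrate 15 nM final, 5 min RT after 15 min compound preincubation.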
HepG2 viability = counter-screen for TGF-b inhibitors: cytotoxicity in HepG2 cells; HepG2 CAGA-GFP viability, ATP luminescence, 18 h; Potency, µM (series often up to 46.1 µM), actives largely listed as cytotoxic; hit rate 0.76% among 410,000; AID 588856
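HepG2 CAGA-GFP cells (1000/well, DMEM with 1% FBS) received compound, then TGF-beta at 500 pg/mL final, and were incubated 18 hours at 37 degrees C. Viability was read by CellTiter-Glo luminescence. Media-only wells were set as complete cell-killing and DMSO as no toxicity.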
DT40 TDP1 no CPT = qHTS for Inhibitors of human tyrosyl-DNA phosphodiesterase 1 (TDP1): qHTS in cells in absence of CPT | Potency, µM (highest dose often 46.2 µM), hits mostly inhibitors | hit rate 15% among 420,000 | DT40 Tdp1-/- hTDP1 cells, no CPT, ATP luminescence, 48 h; note: nearly all actives have a fitted effect of over 55% in size
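A cellular qHTS used chicken DT40 cells lacking endogenous Tdp1 but carrying stably transfected human TDP1. Compounds were applied without camptothecin, and cell growth kinetics were judged by ATP-dependent luminescence after ≥48 hr.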
TGFb inhibitor = TGF-b pathway inhibition; HepG2 CAGA-GFP TGF-b/SMAD3 reporter, GFP fluorescence, 18 h; TGF-beta stimulated, 500 pg/mL final; Potency, µM (top dose mostly 46.1 µM), actives largely listed as inhibitors; hit rate 1.2% among 410,000; AID 588855; note: nearly all actives have a fitted effect of over 65% in size
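TGF-beta reporter screen: HEPG2 CAGA-GFP, 1% FBS, 500 pg/mL TGF-beta final, 18 h; per-cell GFP summed per well; curves fitted and categorized by class.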
TDP1 cell CPT = growth inhibition of DT40 Tdp1-/-;hTDP1 cells with camptothecin (screen for TDP1 inhibitors); chicken DT40 Tdp1-/-;hTDP1 cells + 20 nM CPT, ATP luminescence, 48 h; Potency, µM (doses to about 46.2 µM), usual class: inhibitors; hit rate 12% among 420,000; note: nearly all actives have a fitted effect of over 55% in size
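Chicken DT40 Tdp1-/- cells complemented with human TDP1, 400 cells/well, exposed to compounds plus 20 nM camptothecin for at least 48 h at 37 C; viability read as ATP content by CellTiter-Glo luminescence.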
A number is an active result; i = inactive; ? = inconclusive; nt = no result given; [ ] = remark or other dose. Unless noted, calls come from the whole dose curve; as a rule, active = well fitted curve in the direction sought with a large enough effect; inconclusive = small, poorly fitted or top-dose-only effect, or another doubt; inactive = no such curve, though single readings can be large; an effect the other way counts as inactive or inconclusive.

SMILES	IL1B secr inh	TDP1 block	HepG2 viability	DT40 TDP1 no CPT	TGFb inhibitor	TDP1 cell CPT
Cc1cc2nc(-c3ccc(OCc4ccccc4Cl)cc3)cc(C(F)(F)F)n2n1	nt	i	i	?	i	?
Cc1nn(-c2ccccc2)c(N2CCCC2)c1/C=N/NC(=S)Nc1ccc(F)cc1	i	nt	i	8.2µM	i	5.8µM
CN1C(=O)CSc2ccc(NC(=O)N3CCN(c4ccccc4)CC3)cc21	i	i	i	?	i	?
Oc1ccccc1OCCOc1ccccc1OCCOc1ccccc1O	?	i	i	21µM	i	?
COc1ccc(-c2noc([C@@H]3O[C@H](CO)[C@H](O)[C@H](O)[C@H]3O)n2)cc1OC	i	nt	i	i	i	i
CCc1nc2c(cnn2-c2ccc(Cl)cc2)c(=O)n1-c1ccc(OC)c(Cl)c1	nt	i	i	?	i	?
O=C(c1ccccc1)c1ccc2nc(Nc3ccccc3Cl)c3nncn3c2c1	nt	i	i	?	i	?
Cc1nnc(NC(=O)CCSc2ccccc2)s1	i	i	i	i	i	i
CCOc1ccccc1CN1CCN(Cc2[nH]c3ccccc3c2C)CC1CCO (stereo not given)	i	i	i	15µM	i	?
O=C(Nc1cccc(C(=O)N2CCCCC2)c1)c1ccc(Cl)cc1	i	i	i	21µM	?	?
CCOC(=O)c1ccc(NC2=CC(=O)CC(c3ccco3)C2)cc1 (stereo not given)	i	i	i	?	i	i
Nc1nc2ccc(Br)cc2o1	i	nt	i	i	i	i
O=C(c1cccc(F)c1)N1CCCc2ccccc21	i	nt	i	i	i	i
O=C(c1cccc([N+](=O)[O-])c1)c1ccc2[nH]c(=O)[nH]c2c1	i	i	i	i	i	i
CCN(C[C@H]1N[C@@](CC)(C(=O)OC)[C@H]2C(=O)N(Cc3ccccc3)C(=O)[C@@H]12)C(=O)Nc1ccc(OC)cc1	i	i	i	i	i	i
COc1cc(S(=O)(=O)N2CCN=C2c2ccccc2)ccc1F	i	i	i	23µM	i	?
CC(NC(=O)CCCCCN1C(=O)c2ccccc2C1=O)c1ccc2c(c1)CCCC2 (stereo not given)	i	i	i	i	i	i
CN(C)c1ccc(C(I)C(I)c2ccnc3ccccc23)cc1 (stereo not given)	nt	nt	i	10µM	i	11µM
O=C(N/N=C/c1cc2c(cc1Br)OCO2)c1ccccn1	i	i	i	?	i	i
CCCCc1ccc(NC(=O)Cn2cnc3c(oc4ccccc43)c2=O)cc1	nt	i	i	i	?	i
N#Cc1nc(Nc2cccc3ccccc23)nc(NC2CCCC2)n1	nt	i	nt	nt	nt	nt
CN(C)c1ccc(C(CNS(=O)(=O)c2ccc([N+](=O)[O-])cc2)N2CCCC2)cc1 (stereo not given)	?	i	i	?	i	?
CCN(C[C@H]1N[C@@](CC)(C(=O)OC)[C@H]2C(=O)N(Cc3ccccc3)C(=O)[C@@H]12)C(=O)c1ccc(C)cc1	i	i	i	14.6µM	i	?
CC(=O)c1sc(Nc2ccc(Oc3ccccc3)cc2)nc1C	i	nt	i	20.6µM	?	?
Cc1ccc(-n2c(C)nc3c(cnn3-c3ccc(C)c(C)c3)c2=O)cc1C	i	i	i	16µM	?	18µM
SMILES	IL1B secr inh	TDP1 block	HepG2 viability	DT40 TDP1 no CPT	TGFb inhibitor	TDP1 cell CPT
O=C(COc1ccc(Cl)cc1)N/N=C/c1cccc2cccnc12	i	i	i	18µM	?	?
Cn1c(=O)c2c(n3cnnc13)-c1ccccc1CC21CCCC1	i	i	i	14.6µM	i	?
CC(C)=CCc1c(O)cc(O)c2c(=O)c3c(CC=C(C)C)c(O)ccc3oc12	?	nt	16µM	?	4µM	?
Cn1c(=O)[nH]c(=O)c2[nH]c(CN3CCN(Cc4ccccc4)CC3)nc21	i	nt	i	i	i	i
O=S(=O)(c1ccccc1)n1nc(-c2ccccc2)nc1NCc1ccc(Cl)cc1	nt	i	i	nt	i	nt
O=C1C=CC(c2c[nH]c3ccccc23)CC1 (stereo not given)	-108	nt	nt	16µM	nt	?
O=C1OC[C@@H]2CCCN2C(=O)[C@H](CC(=O)N(CCO)Cc2ccccc2)C/C=C\CC[C@H]1Cc1ccc(F)cc1	i	i	i	?	i	23.1µM
COc1ccc(NC(=O)N2CCCC3(CCN(S(=O)(=O)c4ccccc4)CC3)C2)cc1	nt	nt	nt	i	nt	i
CC(C)(C)c1ccccc1OCCOCCNCc1ccccc1	-57	nt	i	13µM	25µM	16µM
Cc1cc2c(cc1C)C(=O)C(=O)N2	i	nt	i	?	i	?
NC(Cc1ccc(C(F)(F)F)cc1)c1csc(Nc2ncccn2)n1 (stereo not given)	-53	nt	i	9.2µM	i	9.2µM
COC(=O)c1sccc1NC(=O)CC1C(=O)NCCN1C(=O)Nc1ccc(C(F)(F)F)cc1 (stereo not given)	i	nt	i	?	?	?
COc1ccc(CNC(=O)CN(C)S(=O)(=O)c2ccc3c(c2)OCCO3)cc1OC	i	i	i	i	i	i
Cc1ccc(Nc2nc(N/N=C\c3ccc4c(c3)OCO4)nc(N3CCOCC3)n2)cc1	i	i	i	9.2µM	i	8.2µM
CCCCCCCCCCCCCCCCOC(=O)N1CCN(/[N+]([O-])=N/Oc2ccc([N+](=O)[O-])cc2[N+](C)=O)CC1	nt	nt	i	nt	i	nt
Cc1ccc(C)c(N2CCN(CCCNC(=O)c3nnc(Cc4ccc(F)cc4Cl)o3)CC2)c1	nt	i	i	4.61µM	?	2.59µM
CCCc1nn2c(=O)cc(COC(=O)c3ccc4c(c3)OCO4)nc2s1	nt	i	i	?	i	?
CCC1(C2CCN(C(=O)c3ccc(C)c(C)c3)CC2)NC(=O)N(CCc2scnc2C)C1=O (stereo not given)	nt	nt	nt	i	nt	i[9.04 µM]
COc1ccc(-n2nc(C(=O)NCC3CCCO3)c3ccccc3c2=O)cc1 (stereo not given)	i	i	i	i	i	i
Cc1ccc(CCNC(=O)c2c3c(nc4ccccc24)C(=O)N(C2CCCCC2)C3)cc1	nt	i	i	10µM	?	21µM
CCN(CC)S(=O)(=O)c1cccc(NC(=S)NC(=O)/C=C/c2ccc(S(=O)(=O)N3CCOCC3)cc2)c1	?	i	i	?	i	i
COCCn1c(C)cc(C(=O)COc2nc3ccccc3nc2C)c1C	i	i	i	14.6µM	i	16.4µM
COc1ccc(OC)c(NC(=O)Cc2coc3ccc(C(C)C)cc23)c1	nt	i	i	?	?	?
COc1cccc(NC(=O)CN(C)C(=O)/C=C/c2ccc3ccccc3n2)c1	-77.2	nt	i	i	i	i
O=C(COC(=O)/C=C/c1ccco1)NCc1ccc2c(c1)OCO2	i	50µM	i	i	i	i
